Hit rate of the full screen: of about 48,000 compounds, about 13,000 (27%) showed an effect of 50% or more. This is one part of the list.
What follows are compounds tested on Wolbachia pipientis (assay: Anti-Wolbachia Cell-Based Screen). Settings: 5 µM.
Type: functional
Parameters: scale not given: in the data most compounds retested in dose-response had high values

SMILES	Percent Effect [%]
Cc1nn(C)c(C)c1CN(C)S(=O)(=O)c1c(C)n[nH]c1C	32.27
Cc1ccc(C(=O)N(C)CCOc2ccccc2F)c(=O)[nH]1	95.48
c1ccc(Cc2noc(CN3CCCC3Cn3cccn3)n2)cc1 (stereo not drawn)	101.6
Cc1ccc(CN(CCCn2ccnc2)Cc2c[nH]cn2)s1.O=C(O)CC(O)(CC(=O)O)C(=O)O	-8.779
CN1CC2(COCCN(c3ncccn3)C2)OCC1=O (stereo not drawn)	-2.048
CO[C@@H]1CN(c2ccccc2)S(=O)(=O)[C@@]12CCN(S(C)(=O)=O)C2	80.67
OC1(CNCc2noc(Cc3ccccc3)n2)CCCNC1 (stereo not drawn)	0.3473
Cc1nonc1C1CCCN1C(=O)CCc1cc2n(n1)CCCNC2 (stereo not drawn)	9.259
CN(C)CCN(Cc1cccc(C(F)(F)F)c1)C(=O)c1cc[nH]n1	1.923
Cc1nc2cc(=O)[nH]n2c(C)c1CC(=O)NC(C)C	6.511
COCCc1noc(CN2CCOC(Cn3cc(C)cn3)C2)n1 (stereo not drawn)	92.63
O=C(Nc1ccc2c(c1)OC1(CCCCC1)O2)c1ccc(=O)[nH]n1	13.01
CCc1nc(CN2CCCN(C(=O)c3c(C)noc3C)CC2)cs1	-12.93
CCS(=O)(=O)N1C[C@@H]2COC[C@@H](Cc3nc(C)no3)[C@@H]2C1	1.999
CN(C)C(=O)NC1COC2(CCN(Cc3ccco3)CC2)C1 (stereo not drawn)	-11.16
Cc1cnc2n(c1=O)C(CC(=O)NCc1cccs1)CS2 (stereo not drawn)	81.1
N#Cc1ccc(N2CCCC3(CCN(c4cccnc4)CC3)C2)cc1.O=C(O)C(F)(F)F	32.72
CCOC(=O)C1CC2(CCOCC2)N2CCC(=O)N12 (stereo not drawn)	102.8
CCNC(=O)[C@@H]1C[C@@H](NC(=O)Cc2ccncc2)CN1Cc1ccsc1	-6.435
Cc1ccc(CNC(=O)Nc2nccs2)cn1	93.38
CCc1[nH]c2c(CNc3nc(C)cc(NC)n3)cc(C)cc2c1C	-10.73
CC(=O)N1CCS(=O)(=O)[C@@H]2CCN(CC(C)C)CC[C@@H]21.O=C(O)C(F)(F)F	-6.859
COc1cccc2c1OCC(CNC(=O)CSc1ccccn1)C2 (stereo not drawn)	-6.827
CCOc1cc(C(=O)N2CCCC(n3cncn3)C2)ccc1C (stereo not drawn)	31.02
O=C(NCCNc1ncccn1)C1CCCC1	120
CN1CCCCC12CCN(C(=O)c1cccn1C)CC2.O=C(O)C(F)(F)F	-9.83

SMILES	Percent Effect [%]
CC(C)c1ncc(CN2C[C@@H](CN3CCCCC3)[C@@H](CO)C2)cn1	-5.957
O=C(c1cc(F)cc(F)c1)N1CCC(O)(C(F)(F)F)CC1	87.26
COCc1cccc(C(=O)N2CCN(C3=NCC(C)(C)S3)CC2)c1	0.6755
O=C(Nc1ccc(N2CCCC2)nc1)N1CCc2sccc2C1	6.616
CC(CCc1ccccc1)NC(=O)CNCCCN(C)C.O=C(O)C(=O)O (stereo not drawn)	-3.27
Cc1cccc(CN2C(=O)CC[C@@H]3[C@H]2CCN3Cc2ccc(F)cc2)n1.O=C(O)C(F)(F)F.O=C(O)C(F)(F)F	-9.661
CC(C)CN1CCCC1c1ccc(C(=O)Nc2ccc3[nH]nnc3c2)s1 (stereo not drawn)	0.6901
COCC(=O)N1C[C@H]2CC[C@@]3(N=C(c4ccccc4)NC3=O)[C@H]2C1	-3.823
CC1CCCCN1C(=O)c1coc(COc2cccc3cnccc23)n1 (stereo not drawn)	-5.431
COCC1CCN(Cc2cc(O)c3c(C)ccc(C)c3n2)CC1	5.678
Cc1cc(C)nc(CCNC(=O)[C@H]2CNC[C@@H](C(=O)N3CCCC3)C2)n1	4.192
COC(=O)c1ccc(C2CC(=O)Oc3cc(C)[nH]c(=O)c32)cc1 (stereo not drawn)	-3.935
COc1ccccc1C(C)CC(=O)N1CCCS1(=O)=O (stereo not drawn)	-3.86
COc1ncccc1CN1Cc2nnn(C)c2C(COCC2CC2)C1.O=C(O)C(F)(F)F.O=C(O)C(F)(F)F (stereo not drawn)	-15.9
O=C(NCCCn1ccnc1)N1CCCC1c1cccs1 (stereo not drawn)	8.272
COCCN1CCCC2(CCN(c3nccc4ccccc34)C2)C1=O (stereo not drawn)	0.09488
Cc1ccc(NS(=O)(=O)c2ccc(C#N)cc2)c(CN(C)C)c1	3.683
CC(C)OCCN1CCC(N2CCN(C)C2=O)CC1	7.095
Cc1nc(N)sc1C(=O)N1CCC(C(O)Cc2ccccc2)CC1 (stereo not drawn)	104.4
COc1ncccc1C(Cc1ccsc1)NC(=O)Cn1cccnc1=O (stereo not drawn)	115.2
CCOC1CCCN(C(=O)c2[nH]nc(C3CC3)c2Br)C1 (stereo not drawn)	12.02
CS(=O)(=O)N1CCC2(CCN(Cc3nccs3)CC2)CC1.O=C(O)C(F)(F)F	12.17
CC(=O)N(Cc1ncc(C)o1)C1CCN(CCCc2cnn(C)c2)C1 (stereo not drawn)	5.261
CCO[C@H]1CN(C)C[C@@H]1NC(=O)c1c[nH]nc1C1CCCCC1	-8.959
CNC(=O)c1cccc(NC(=O)CN2CCN(S(C)(=O)=O)CC2)c1	1.111
CCOC(=O)CNC(=O)c1cccnc1Sc1cc(OC)ccc1OC	162.1

SMILES	Percent Effect [%]
COc1ccc(CC(=O)N2CCCC(n3cc(C)cn3)C2)cc1F (stereo not drawn)	-2.795
O=C1[C@H]2CC[C@H](CN(C3CSCCSC3)C2)N1Cc1cscn1	1.539
Cc1cccc(NC(=O)c2ccc(OCc3nnnn3C)cc2)n1	107.3
COc1ccccc1C(=O)Nc1ccc(OC2CCN(C)CC2)cc1	-27.65
CC(C)Oc1cccc(CN2CCC(C(C)N3CCOCC3)CC2)c1 (stereo not drawn)	8.799
CCCOCCn1ncc(N2CCc3ccccc3C2)cc1=O	-4.867
CS(=O)(=O)NC1CCN(C(=O)NCCc2ccccc2F)CC1	4.744
O=C(NCCNc1ncccn1)C1CCN(c2ncccn2)CC1	-3.346
CCN1Cc2ccccc2CC2(CCN(CC(=O)O)CC2)C1=O.O=C(O)C(F)(F)F	108.1
Cc1nc(C)n(C2CCCN(C(=O)Cc3cn4ccccc4n3)C2)n1 (stereo not drawn)	141.6
Cc1noc(C)c1CN(C)c1ncnc2ccccc12	85.55
CCN(CC)C(=O)Nc1ccc(N2CCSCC2)cc1C	-12.7
CCCc1nc(C)c(C(=O)NC2CCN(C3CC3)C2)s1 (stereo not drawn)	4.49
CC(=O)N1CCC(c2ccnc(Nc3ccc(C)cn3)n2)C1 (stereo not drawn)	111.1
O=C(Cc1ccsc1)N1CCOC(c2nc(-c3ncccn3)no2)C1 (stereo not drawn)	131.4
Cc1cc(N2CCC(N(C)C(=O)Nc3ccccc3)CC2)nc(C)n1	1.821
C[C@]1(O)CN(CCC(N)=O)CC[C@@H]1Oc1cccc(F)c1	109.4
CC(C)c1cc(C(=O)N2C[C@H]3CC[C@@H]2CN(Cc2cscn2)C3)no1	-2.131
COc1cccc2c1OCC(CNC(=O)CNC(N)=O)C2 (stereo not drawn)	-0.3476
COc1ncccc1C(=O)N1CC(c2nc(-c3ccco3)no2)C1	8.085
Cc1ncc(CN2CCOCC2)c2cc(C(=O)c3ccc(Br)cc3)oc12.Cl	126.2
Cc1cccc(C(=O)N2CCN(CCOC(C)C)CC2)n1	2.598
NC(=O)CCN(CC(=O)NCc1cccs1)c1ccc(F)cc1	110
COCCN(C)C[C@@H]1CN(C(=O)c2ccc(O)c(Cl)c2)C[C@@H]1CO	127.9
CCOC(C)c1nc(CN2CCN(CC(F)F)CC2)cs1 (stereo not drawn)	-28.37
Cc1cc(CN(C)Cc2csc(-c3cccs3)n2)n[nH]1	-0.07399

SMILES	Percent Effect [%]
O=C1CC(c2ccsc2)c2c(n(C3CCOCC3)[nH]c2=O)N1 (stereo not drawn)	5.675
Cc1cc(C)n(CC2CCCCN2CC(=O)N(C)Cc2ccco2)n1 (stereo not drawn)	-0.03535
Cc1ccc(C(=O)N2C[C@@H]3CN(S(C)(=O)=O)CCO[C@@H]3C2)o1	-11.28
C[C@@H]1CN(C2CCN(c3ccccc3)CC2)CC[C@@]1(O)C1CCOCC1	103.2
CCOc1cccc(NC(=O)c2cnc(C)cn2)n1	87.8
O=C(CS(=O)(=O)Cc1ccc(Br)cc1F)Nc1cn[nH]c1	-22.34
CSCC(=O)N(C)Cc1noc(-c2ccccc2)n1	108.1
COC(=O)c1ccc(Cl)c(S(=O)(=O)Nc2ccc(F)c(C(N)=O)c2)c1	-0.6488
CCN(Cc1cc(=O)n2cc(Br)ccc2n1)C1CC1	1.133
Cc1[nH]nc(CCC(=O)N2CCCC(OCc3cccnc3)C2)c1C (stereo not drawn)	1.428
Cc1cc(C(=O)NCC2(N(C)C)CCCC2)c(C)n1-c1cccnc1	3.224
CN(Cc1ccoc1)c1ccc(-c2nccn2C)nn1	-4.933
CC(C)c1noc(CS(=O)(=O)CC(=O)NCC(F)(F)F)n1	-6.707
Cc1ccc(C(=O)NCC(c2cnn(C)c2)N(C)C)c(O)c1 (stereo not drawn)	194.8
O=CO.c1cc2nccc(CC3CCCN(C4CCOCC4)CC3)c2cn1 (stereo not drawn)	113.5
COc1ccc2c(c1)C(C(=O)N(C)CCc1scnc1C)CC(=O)N2 (stereo not drawn)	13.25
O=C(CSCC1CC1)N1CCCN(c2ccc(F)cc2)CC1	101.8
O=C(O)C(F)(F)F.O=C(c1cscn1)N1C[C@H]2CCCC(OCc3cccnc3)[C@H]2C1 (stereo partly drawn)	-12.9
CN(C)CCO[C@H]1CN(C(=O)c2ccc3c(c2)OCO3)[C@@H]2COC[C@H]12	-7.678
COc1ccc2c(c1)OCC(Cc1cnc(N)c(C)c1)C2 (stereo not drawn)	16.7
Cc1cnc(N2CCCC(c3ccccc3)C2)nc1-c1ccnn1C (stereo not drawn)	-17.82
C[C@@H]1CN(C(=O)C2CCOCC2)C[C@]12CCN(c1cccnc1)C2=O.O=C(O)C(F)(F)F	-10.36
O=C(CCn1ccc(=O)[nH]c1=O)N1CCC(OCc2cccnc2)CC1	17.72
O=C(NCCN1CCOCC1)N1CCN(c2ccccc2)CC1	-9.765
c1ccc(Cc2noc(CN3CCCC3C3CCCCC3)n2)cc1 (stereo not drawn)	35.45

Source: ChEMBL document CHEMBL3988442, “University of Dundee, Small-Polar-MMV Screening Library” (2021)
